# Where “and” joins values, the source holds several entries; their conditions need not be identical. Identical values can stand only once. Results filed as inconclusive are left out. Unmarked numbers belong to inactive results. Calls of active or inactive are those of the source. Calls follow the shape of the dose curve; as a rule, active = well fitted curve in the direction sought with a large enough effect; inconclusive = small, poorly fitted or top-dose-only effect, or another doubt; inactive = no such curve, though single readings can be large; an effect the other way counts as inactive or inconclusive.
# Experiments:
# [1] = molecular target: Cellular tumor antigen p53 (Homo sapiens) (UniProt P04637); experiment: Primary qHTS for small molecule compounds that upregulate eGFP-tagged delta133p53alpha (in N-terminal) cells. (AID 2060322); conditions: NCI-H358 eGFP-delta133p53alpha fluorescence, 24 h; activation: hits give high values; also: nearly all actives have a fitted effect of over 75% in size; also: potency is read from the fitted curve at half-maximal effect;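 as to activation: series mostly up to about 56 µM; 0% = DMSO vehicle and 100% = reference activator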
# Cellular tumor antigen p53 (Homo sapiens), sequence (P04637 whole entry, looked up): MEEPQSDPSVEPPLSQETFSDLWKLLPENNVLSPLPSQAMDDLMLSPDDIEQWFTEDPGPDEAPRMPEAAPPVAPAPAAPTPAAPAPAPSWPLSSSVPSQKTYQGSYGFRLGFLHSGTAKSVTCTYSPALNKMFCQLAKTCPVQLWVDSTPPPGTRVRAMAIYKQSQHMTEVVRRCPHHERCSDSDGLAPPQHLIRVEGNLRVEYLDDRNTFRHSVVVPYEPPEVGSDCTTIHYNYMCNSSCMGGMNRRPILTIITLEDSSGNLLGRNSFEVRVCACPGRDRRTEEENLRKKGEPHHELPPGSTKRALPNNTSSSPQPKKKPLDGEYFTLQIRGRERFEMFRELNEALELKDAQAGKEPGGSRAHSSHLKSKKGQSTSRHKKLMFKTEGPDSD
# Outline: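 NCI-H358 cells pre-induced 24 h with 10 ng/ml doxycycline to express N-terminal eGFP-delta133p53alpha, then dosed 24 h at 37C without doxycycline; fixed, Hoechst-stained, GFP intensity by laser scanning cytometry, normalized to DMSO (0%) and 57.5 uM 5-azacytidine (100%).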
# [2] = molecular target: Retinaldehyde dehydrogenase 3 (Homo sapiens) (UniProt P47895); experiment: qHTS for Inhibitors of the Aldehyde Dehydrogenase Family (ALDH1A3) Primary screen (AID 2061315);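 also: plate controls were DMSO vehicle for no effect and reference inhibitor for full effect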
# [3] = BET inhibitor-based combinations targeting novel dependencies in MECOM-rearranged (r) AML: SET-2 cell line (AID 2202231); conditions: SET-2 AML cells viability, CellTiter-Glo luminescence, 48 h; viability: hits give low values, concentration not given here; also: nearly all actives have a fitted effect of over 35% in size; also: potency is read from the fitted curve at half-maximal effect;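 as to viability: plate controls were DMSO treated cells for no effect and wells without cells for full effect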
# Outline: (§1)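 Here, 11-point titrations of each agent were applied to 500 seeded cells and incubated 48 hr; CellTiter-Glo signal, scaled against DMSO and empty wells, was integrated as AUC, then Z-scored within the individual line.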
# [4] = BET inhibitor-based combinations targeting novel dependencies in MECOM-rearranged (r) AML: OCI-AML3 cell line (AID 2202232); conditions: Potency: OCI-AML3 viability; also: potency is read from the fitted curve at half-maximal effect; nearly all actives have a fitted effect of over 35% in size
# Outline: as §1
# [5] = BET inhibitor-based combinations targeting novel dependencies in MECOM-rearranged (r) AML: MV-4-11 cell line (AID 2202233); also: potency is read from the fitted curve at half-maximal effect; nearly all actives have a fitted effect of over 45% in size
# Outline: (§2)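 Normalized to DMSO and empty-well controls, the luminescence data from CellTiter-Glo after 48 hr drug exposure were fitted across 11 concentrations. Reported metrics are area under the dose-response curve and its Z-transformed form.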
# [6] = BET inhibitor-based combinations targeting novel dependencies in MECOM-rearranged (r) AML: HNT-34 cell line (AID 2202234); also: potency is read from the fitted curve at half-maximal effect; nearly all actives have a fitted effect of over 35% in size
# Outline: as §2
# [7] = BET inhibitor-based combinations targeting novel dependencies in MECOM-rearranged (r) AML: AML-194 cell line (AID 2202237; also: potency is read from the fitted curve at half-maximal effect; nearly all actives have a fitted effect of over 40% in size)
# Outline: as §1
# [8] = BET inhibitor-based combinations targeting novel dependencies in MECOM-rearranged (r) AML: UCSD-AML1 cell line (AID 2202235); also: nearly all actives have a fitted effect of over 40% in size; also: potency is read from the fitted curve at half-maximal effect
# Outline: as §2
smiles,measurement,setting,value
CC[C@]1(O)C[C@@H]2CN(CCc3c([nH]c4ccccc34)[C@@](C(=O)OC)(c3cc4c(cc3OC)N(C)[C@H]3[C@@](O)(C(=O)OC)[C@H](OC(C)=O)[C@]5(CC)C=CCN6CC[C@]43[C@@H]65)C2)C1,activation,[1],-35.1%
same,Potency,[2],inactive
CC(=O)OC[C@@]12C(=O)C[C@@H](C)[C@]3(C[C@@H](c4ccoc4)O[C@H]3OC(C)=O)[C@H]1CCC[C@]21CO1,activation,[1],11.5%
same,Potency,[2],inactive
C/C(=C\CCC1(C)C2CCC(C2)C1(C)O)C(=O)O (stereo not drawn),activation,[1],-13.7%
same,Potency,[2],inactive
COc1cccc2nc(-c3cccs3)nc(NN3C(=O)C=C(C)C3=O)c12,Potency,[1],19.3 µM (active)
same,Potency,[2],inactive
same,Potency,[3],0.417 µM (active)
same,Potency,[4],0.417 µM (active)
same,Potency,[5],0.166 µM (active)
same,Potency,[6],0.263 µM (active)
same,Potency,[7],0.263 µM (active)
O=C(O)c1cc2cccc([N+](=O)[O-])c2[nH]1,activation,[1],10.3%
same,Potency,[2],inactive
CCC/C=C/C=C/C1CC(O)C(O)C(=O)C1CO (stereo not drawn),activation,[1],-17.6%
same,Potency,[2],inactive
COc1cc(/C=C/C(=O)NCCn2c(C(F)(F)F)cc3ccccc32)cc(OC)c1OC,activation,[1],-3.67%
same,Potency,[2],inactive
CCCn1cnc2c(NCc3ccccc3)nc(N[C@H](CC)CO)nc21,activation,[1],2.33%
same,Potency,[2],inactive
O=C(O)[C@H](Cc1ccc(Nc2nccc3ccncc23)cc1)NC1=C(Br)C(=O)C12CCCCC2,activation,[1],-6.21%
same,Potency,[2],inactive
O=C(Nc1ccc(-c2ccc(Cl)c(Cl)c2)cc1)C1=C(O)c2ccccc2S(=O)(=O)N1,activation,[1],-5.73%
same,Potency,[2],inactive
CCCc1cc2c(N3CCN(C4=NCC(C)(C)S4)CC3)ncnc2s1,activation,[1],-16.2%
same,Potency,[2],inactive
CCC(Nc1ncnc2nc[nH]c12)c1nc2cccc(F)c2c(=O)n1-c1ccccc1 (stereo not drawn),activation,[1],4.46%
same,Potency,[2],inactive
CC(C)CC(=O)n1cc(C(N)=O)c(=O)cc1C(O)c1ccccc1 (stereo not drawn),activation,[1],-1.53%
same,Potency,[2],inactive
Clc1ccc(C(Cn2ccnc2)OCc2c(Cl)cccc2Cl)c(Cl)c1 (stereo not drawn),activation,[1],27.9% and 17%
same,Potency,[2],inactive
same,Potency,[3],26.3 µM (active)
same,Potency,[4],10.5 µM (active)
same,Potency,[5],18.6 µM (active)
same,Potency,[6],26.3 µM (active)
same,Potency,[8],inactive
COCCCNCC1COc2ccccc2O1 (stereo not drawn),activation,[1],-6.68%
same,Potency,[2],inactive
CCC(C)/C=C(C)/C=C/C(=O)C1CCC(O)C(C)(O)C1=O (stereo not drawn),activation,[1],14.5%
same,Potency,[2],inactive
CC[C@H](Nc1ncnc2nc[nH]c12)c1nc2cccc(F)c2c(=O)n1-c1ccccc1,activation,[1],21.6% and 7.67%
same,Potency,[2],inactive
same,viability,[3],94.4%
same,Potency,[4],4.68 µM (active)
same,Potency,[8],5.9 µM (active)
CC1OC2OC(=O)C3(C)CC4C5(CO5)C5=CC(=O)OC(C)(C)C5=CC(=O)C4(C)C(C1=O)C23 (stereo not drawn),activation,[1],12.2%
same,Potency,[2],inactive
O=C(Cc1c(F)cccc1F)Nc1cc(OCc2ccc(Cl)cc2)ccn1,activation,[1],15.7%
same,Potency,[2],inactive
C/C=C/C=C/C(O)=C1\C(=O)[C@]2(C)C3C(C(=O)CC/C=C/C)=C(O)C4(C)C1[C@]1(C)O[C@@]4(O)[C@@]3(C)O[C@@]12O,activation,[1],1.53%
same,Potency,[2],inactive

# From PubChem BioAssay (NCATS)
